The text below walks through data of PubChem BioAssay AID2315 (National Center for Advancing Translational Sciences (NCATS), 2010).

The campaign covered roughly 290,000 compounds. About 27,000 (9.3%) were called active. Cut-off read from the data, not from the text of the source: active = inhibition mostly above about 28% (no sharp cut-off); inactive = mostly below about 43%. This excerpt belongs to a sample that is enriched for actives.

The experiment in a line: A qHTS for Small Molecule Inhibitors of Shiga Toxin. For inhibition: 0% is about no effect. To be noted: Vero cells, Shiga toxin protein synthesis inhibition reporter; at 38.7 µM, active compounds read high. For orientation: qHTS replaces the single test concentration by a dilution series.
In the case of `O=C(Nc1ccc(CSc2ccccc2)cc1)c1ccc(CN2CCOCC2)cc1`, the inhibition is 7.03% (inactive).

As for `O=C(c1n[nH]c2c1CCC2)N1CCCC(Nc2cccc(F)c2)C1` (stereo not drawn), the inhibition is -2% (inactive).

For `COc1ccc(N2C(=O)c3ccccc3NC2c2ccc(OC)c(CN3CCOCC3)c2)cc1` (stereo not drawn), the inhibition was 64% (active).

With `Cc1cccc(OCC(=O)NCCCNC(=O)c2ccccn2)c1`, the inhibition is -11.4% (inactive).

In the case of `CCCNC(=O)C(=O)Nc1cc2c3c(c1)CCC(=O)N3CCC2`, the inhibition was 5.83% (inactive).

Take `Cc1cccc(C)c1NC(=O)CS(=O)CC(=O)N1CCN(c2ccccc2)CC1` (stereo not drawn): the inhibition was -9.06% (inactive).

With `N#C/C(=C/c1ccc(-c2ccccc2[N+](=O)[O-])o1)C(=O)NCCN1CCCCC1`, the inhibition was 6.58% (inactive).

For the compound `COc1ccc2c(C(=O)c3ccc(C)cc3)n(CCC(N)=O)[n+]([O-])c2c1`, the inhibition was 7.71% (inactive).

With `COc1ccc(C(=O)N2CCCCC2C(=O)Nc2ccc(-n3nc(C)cc3C)cc2)o1` (stereo not drawn), the inhibition was -7.96% (inactive).

On to `CCOc1ccc(C(=O)Nc2ccc(CN3CCOCC3)cc2)cc1Cl`, for which the inhibition was 9.47% (inactive).

As to `COc1ccc(N(CC(=O)Nc2cc(OC)cc(OC)c2)S(=O)(=O)c2c(C)n[nH]c2C)cc1`, the inhibition was 5.74% (inactive).

`O=C(O)C1CCCN1C1=NS(=O)(=O)c2ccccc21` (stereo not drawn): the inhibition was -13.3% (inactive).

Turning to `COc1ccccc1CSc1ncc(-c2ccc([N+](=O)[O-])cc2)[nH]1`, the inhibition was 54.5% (active).

Take `O=C(Nc1ccc2c(c1)CCC2)c1ccc(Br)s1`: the inhibition is 112% (active).

Consider `CCc1nc(N2CCN(C(C)=O)CC2)c2c3c(sc2n1)CCCC3`, for which the inhibition was -5.44% (inactive).

Consider `C/C(=N\N(C)C)c1ccc(OCCOc2ccc([N+](=O)[O-])cc2)cc1`, for which the inhibition is 6.72% (inactive).

Consider `CCC(C)c1ccc(NC(=S)NCc2ccccn2)cc1` (stereo not drawn), for which the inhibition was 56.9% (active).

Turning to `COc1ccc(C(CNC(=O)COc2ccc([N+](=O)[O-])cc2)N2CCCCC2)cc1` (stereo not drawn), the inhibition is -4.67% (inactive).

As for `O=C1CCCCN1CCCC(=O)N1CCCC(Nc2ccc(F)cc2)C1` (stereo not drawn), the inhibition is 7.4% (inactive).

Take `Cn1nnc2cc(C(=O)NCCC3=CCCCC3)ccc21`: the inhibition was 64.2% (active).

For the compound `CCOC(=O)C1(Cc2ccc(Cl)cc2)CCN(C(=O)C2=NNC(=O)CC2)CC1`, the inhibition is -6.2% (inactive).

`CC(=O)Nc1cccc(-c2nc3ccccc3s2)c1C`: the inhibition was 60.4% (active).

As for `Fc1ccc(-c2csc(-c3ccc(C4SCCS4)cc3)n2)cc1F`, the inhibition is -3.43% (inactive).

Turning to `CC1CCN(C(=S)NC(=O)c2ccccc2Br)CC1`, the inhibition was 14.3% (inactive).

For the compound `Cc1ccc(/C=N/NC(=O)CSc2nc3ccccc3o2)cc1`, the inhibition was 83.9% (active).

`COc1ccccc1OCc1ccc(C(=O)NC(C)c2ccccc2)o1` (stereo not drawn): the inhibition is -4.29% (inactive).

`O=C(O)c1ccccc1NC(=O)c1ccccc1-c1ccccc1C(=O)O`: the inhibition was -1.49% (inactive).

`O=C(N/N=C/c1cc(Cl)cc([N+](=O)[O-])c1O)C(O)(c1ccccc1)c1ccccc1`: the inhibition was -2.27% (inactive).

As to `Cc1ccc(-c2noc(CC(c3ccccc3)c3ccccc3)n2)cc1`, the inhibition is -20.2% (inactive).

As for `Cc1ccc(C(CNC(=O)Nc2cccc(C)c2)N2CCN(C)CC2)cc1` (stereo not drawn), the inhibition is 1.35% (inactive).

In the case of `NNc1nc2c(Cl)cccc2s1`, the inhibition is 69.4% (active).

In the case of `COc1cc(NC(=O)C2=C(C)OCCS2)c(Cl)cc1C(=O)NCCN1CCN(C)CC1`, the inhibition was -4.3% (inactive).

In the case of `Cc1ccc(/C=C2/SC(=S)N(CCC(=O)NCCCN3CCOCC3)C2=O)cc1`, the inhibition is 21.5% (inactive).

Regarding `COc1ccc(C2=NN(C(=O)c3cccnc3)C(c3ccccc3)C2)cc1` (stereo not drawn), the inhibition is -14.3% (inactive).

As to `Clc1ccc(-c2nc3ccccn3c2CN2CCSCC2)cc1`, the inhibition was 20.5% (inactive).

`CC(CC(=O)Nc1ccc(F)cc1F)S(=O)(=O)c1ccc2c(c1)NC(=O)CO2` (stereo not drawn): the inhibition was -3.11% (inactive).

`Cc1ccnc(NC(=O)c2ccco2)n1`: the inhibition is 24.9% (inactive).

Regarding `Cc1nc([N+](=O)[O-])cn1CC(=O)Nc1ccc(Cl)cc1`, the inhibition is -12.3% (inactive).

`Cc1ccc(-c2nnc(CN3CCN(C)CC3)o2)cc1`: the inhibition was 21.4% (inactive).

Turning to `CSc1ccc(/C=C/C(=O)NC23CC4CC(CC(C4)C2)C3)cc1`, the inhibition is 103% (active).

`COc1cccc(OC)c1C(=O)Nc1ccc2c(c1)n(C)c(=O)n2C`: the inhibition is -1.01% (inactive).

With `CCCN1CCC(=O)N(C(CSc2ccc(C)cc2)Cc2ccccc2)CC1` (stereo not drawn), the inhibition was -8.43% (inactive).

For `Cc1cccc(NC(=O)N2CCCCCC2)c1C`, the inhibition was 46.2% (inactive).

In the case of `COc1ccc(/C=C/c2nnc(NC(=O)C(C)C)s2)cc1`, the inhibition was 42.3% (active).

For `CC(=O)c1ccc(NC(=O)Cn2c(=O)oc3ccccc32)cc1`, the inhibition was -3.29% (inactive).

On to `CN(C(=O)c1ccno1)c1nnc(-c2cccnc2)s1`, for which the inhibition is 5.36% (inactive).

`C=CCN(CC=C)S(=O)(=O)c1ccc(C(=O)Nc2sc3c(c2C(N)=O)CCCCC3)cc1`: the inhibition is -0.928% (inactive).

Turning to `COc1ccc(NC(=O)N2CCCC(c3nc(-c4ccc(F)cc4)no3)C2)cc1` (stereo not drawn), the inhibition was 96% (active).

As to `O=C(CCC1CCCN(C(=O)c2ccc(F)c(F)c2)C1)N1CCN(c2ccccn2)CC1` (stereo not drawn), the inhibition was -25.9% (inactive).

As for `O=C(COc1ccccc1[N+](=O)[O-])NC1CC1`, the inhibition is 19.4% (inactive).

On to `CN1CCN(C(=O)c2cnn(-c3ccccc3)c2NC(=O)c2ccc([N+](=O)[O-])cc2)CC1`, for which the inhibition was -12.4% (inactive).

In the case of `CC(C)(C)NCc1cc(Br)ccc1OC1CCCC1`, the inhibition is -3.59% (inactive).

`O=C(Nc1cccc(CCc2ccccn2)c1)c1ccc(Cl)cc1`: the inhibition was 22.8% (inactive).

Regarding `Cc1ccc(SCC(=O)c2cc(C)c(OC(=S)N(C)C)c(C)c2)cc1`, the inhibition was 37.1% (inactive).

`CC(=O)N1c2ccc(S(=O)(=O)NCCC(=O)N(C)C3CCCCC3)cc2CC1C` (stereo not drawn): the inhibition is 2.29% (inactive).

`CCOC(=O)N1CCN(S(=O)(=O)c2ccc(-n3cnnn3)cc2)CC1`: the inhibition is 5.66% (inactive).

Turning to `Cc1cc(-n2nc(C)cc2C)n2ncc(-c3ccccc3)c2n1`, the inhibition was 63.4% (active).

As for `O=CN1CCN(C(=O)c2ccc(Br)o2)CC1`, the inhibition is 17.4% (inactive).

With `CCN(CC)S(=O)(=O)c1ccc(N2CCOCC2)c(NC(=O)C2COc3ccccc3O2)c1` (stereo not drawn), the inhibition was 4.87% (inactive).

As for `O=C(CS(=O)(=O)c1ccccc1)Nc1ccc(S(=O)(=O)Nc2ccccn2)cc1`, the inhibition is -7.44% (inactive).

Take `CCC(C)NC(=O)CSC1=Nc2ccccc2C2=NC(CCC(=O)NCc3ccco3)C(=O)N12` (stereo not drawn): the inhibition was -9.08% (inactive).

As to `COC(=O)c1ccc(OC(=O)c2cnccn2)cc1`, the inhibition was -3.05% (inactive).

For the compound `CN(C)c1ccc(/C=N/NC(=O)C(O)c2ccc(Br)cc2)cc1` (stereo not drawn), the inhibition is 20.6% (inactive).

For `CCC1Oc2ccccc2N(CC(=O)NCCCN2CCN(CC)CC2)C1=O` (stereo not drawn), the inhibition was -4.33% (inactive).

In the case of `CS(=O)(=O)N1CCN(c2cccc(Cl)n2)CC1`, the inhibition is -4.33% (inactive).

As to `COc1ccc(N(CC(=O)Nc2cccc3ccccc23)S(C)(=O)=O)c(OC)c1`, the inhibition was -3.17% (inactive).

As for `NS(=O)(=O)c1ccc(-c2ccc(/C=C3\SC(=O)NC3=O)o2)cc1`, the inhibition was -1.11% (inactive).

Consider `O=C(CC1CCCCC1)NCc1ccccc1`, for which the inhibition was 107% (active).

For the compound `O=C(NCCN1CCOC1=O)C1CCC(=O)N(CCc2ccc(Cl)cc2)C1` (stereo not drawn), the inhibition was -3.56% (inactive).

With `COc1ccc2oc(C(=O)NCc3ccco3)c(C)c2c1`, the inhibition was 57% (active).

As to `CC(=O)N(C)c1ccc(NC(=O)C(F)(F)F)cc1`, the inhibition was 13.5% (inactive).

Consider `CC1CCN(CC(=O)c2c[nH]c3ccccc23)CC1`, for which the inhibition was 15.1% (inactive).

Take `O=C(N/N=C/c1cccnc1)c1ccc(NC(=O)c2ccc(F)cc2)cc1`: the inhibition is 12.4% (inactive).

On to `COC(=O)N/N=C/c1ccc(/C=N/NC(=O)OC)cc1`, for which the inhibition is -9.65% (inactive).

Regarding `CC1(C)C2CCC1(CS(=O)(=O)NCCc1c[nH]c3ccccc13)C(=O)C2` (stereo not drawn), the inhibition is 23.7% (inactive).

In the case of `CN1CCN(S(=O)(=O)c2ccc(NC(=S)NC(=O)C3CC3)cc2)CC1`, the inhibition was 11.7% (inactive).

For `O=C(Nc1cccnc1)c1ccc(Cl)c([N+](=O)[O-])c1`, the inhibition is 52.4% (inactive).

With `CCc1nnc(NS(=O)(=O)c2ccc(NC(=S)NC(=O)c3cccs3)cc2)s1`, the inhibition is -15.7% (inactive).

On to `O=C(NCC1CCC(C(=O)O)CC1)OCc1ccccc1` (stereo not drawn), for which the inhibition was -15.3% (inactive).

In the case of `Clc1cccc(Cl)c1OCCOCCNCc1ccccc1`, the inhibition is 1.14% (inactive).

As for `Cc1nn(CC(=O)NC2CCCCC2)c(=O)c2cccn12`, the inhibition was 1.03% (inactive).

As to `O=C1OC2(CCCCC2)CC2=C1C1O[C@](c3ccsc3)(Cc3ccccc31)O2`, the inhibition entry is “inactive”.

`CCC(C)NC(=O)c1ccc(N2CCC3(CC2)OCCO3)c([N+](=O)[O-])c1` (stereo not drawn): the inhibition is 50.1% (active).

With `Cn1c(=O)c2ccccc2n(CC(=O)Nc2ccc3c(c2)OCCO3)c1=O`, the inhibition was -7.05% (inactive).

For `Cc1c(CN2CCC(n3nccc3NC(=O)CCc3ccccc3)CC2)cnn1C`, the inhibition was 4.45% (inactive).

As for `O=C(Nc1cccc(F)c1)c1coc(=O)c(Br)c1`, the inhibition is -10.4% (inactive).

On to `Cn1cc(Cl)c(C(=O)NNC(=S)Nc2cccc(Cl)c2)n1`, for which the inhibition was 49.5% (active).

As for `NC(=O)c1cc(-c2cccnc2)nc2ccc(Br)cc12`, the inhibition is 20% (inactive).

For the compound `Cc1ccc(-n2c(C)cc(C(=O)CSc3nnc4ccccn34)c2C)cc1`, the inhibition was 48.6% (active).

As to `CC(Sc1nnnn1C1CCCCC1)C(=O)O` (stereo not drawn), the inhibition is 3.3% (inactive).

Take `CC(C)(C)c1ccc(C(=O)N2CCN(CCNC(=O)C(=O)Nc3ccc(F)cc3)CC2)cc1`: the inhibition was -6.99% (inactive).

For the compound `COC(=O)c1ccc(-n2cnc3ccccc32)nc1`, the inhibition was 159% (active).

As to `O=C(NC1CC1)C(Cc1ccccc1)NS(=O)(=O)c1ccccc1F` (stereo not drawn), the inhibition was -4.61% (inactive).

As usually defined, the inhibition is the change of the read-out against control, counted positive when it falls.
